DAX1 inh-1: blocks DAX1 repression of SF-1 activated StAR promoter; HEK293T StAR-luciferase reporter, SF-1/DAX-1 repression relief; inhibition, % at 6.8 µM; hit rate 1.1% among 370,000; AID 652010;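 active = inhibition above the mean over all tested compounds plus 3 SD, cut at about 3.6% in these data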;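 also: 0% = DAX-1 cells with DMSO and 100% = cells lacking DAX-1 with DMSO; higher inhibition means more luminescence from relief of DAX-1 repression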
hgDAF-12 ag: hgDAF-12 agonism, primary luciferase screen. HEK293 GAL4-hgDAF12 UAS-luciferase reporter, agonist luminescence; normalized to butyrate control. activation, % at 6.8 µM. hit rate 1.8% among 370,000. AID 687014;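 active = activation above a cutoff set at the mean of all screened compounds plus 3 SD, cut at about 10% in these data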;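 also: 0% = DMSO wells and 100% = sodium butyrate wells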
DAX1 inh-2: NR0B1 (DAX1) inhibition | P51843 | HEK293 Gal4-DAX1 luciferase reporter, luminescence | inhibition, % at 6.75 µM | hit rate 0.99% among 340,000 | AID 504766;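 active = inhibition above the mean over all tested compounds plus 3 SD, cut at about 4.2% in these data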;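 also: 0% = DAX1-transfected cells with DMSO and 100% = empty-vector control cells with DMSO; inhibition shows as a rise in luminescence from relieved DAX1 repression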
Target sequence (P51843 207-470 limits assumed): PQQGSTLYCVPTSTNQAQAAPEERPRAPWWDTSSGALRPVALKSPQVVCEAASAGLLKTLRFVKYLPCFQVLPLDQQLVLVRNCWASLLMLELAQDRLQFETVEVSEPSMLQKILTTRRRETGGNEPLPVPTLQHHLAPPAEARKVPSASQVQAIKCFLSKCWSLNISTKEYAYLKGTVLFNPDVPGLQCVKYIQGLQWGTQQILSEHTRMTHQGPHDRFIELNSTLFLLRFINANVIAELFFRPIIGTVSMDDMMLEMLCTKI
SMARCA2 act: activators of SMARCA2 function | MG213 cells, MMTV-luciferase reporter, dexamethasone, overnight | activation, % at 9.1 µM | hit rate 1% among 370,000 | AID 652017; in the data active = activation above about 7.8%;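 also: 0% = vehicle wells and 100% = reference activator wells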
ssDAF12 agonist: S. stercoralis DAF-12 activation, primary screen | HEK293 ssDAF-12/GRIP1 lit1-tk-luc reporter, luminescence; % of 3 µM dafachronic acid response | hit rate 1% among 370,000 | activation, % at 6.8 µM;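 active = activation above the mean over all tested compounds plus 3 SD, cut at about 0.9% in these data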;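 also: 0% = DMSO-only wells and 100% = 3 µM delta7-dafachronic acid wells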
hcDAF12 agonist: activators of H. contortus DAF-12 nuclear receptor; HEK293 hcDAF-12 lit1-tk-luc reporter, luminescence; 0% DMSO, 100% Δ7-dafachronic acid; activation, % at 6.8 µM; hit rate 1.4% among 370,000; AID 652067;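 active = activation above the mean of all tested compounds plus 3 SD, cut at about 5.5% in these data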;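 also: 100% = response to 3 µM Δ7-dafachronic acid high control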
The depositor's hits bear a star; / = no result given. Most compounds without a hit are left out; they make up all but 4.8% or so of the library.

SMILES	DAX1 inh-1	hgDAF-12 ag	DAX1 inh-2	SMARCA2 act	ssDAF12 agonist	hcDAF12 agonist
CN=c1scc(-c2ccco2)n1/N=C/c1ccc(O)c(O)c1	2.2	16.7*	-0.6	4.3	0.1	8.4*
O=C(c1ccc(CS(=O)(=O)c2ccc(Br)cc2)o1)N1CCCC1	1.7	0.4	0.9	0.8	-1.6	-1.1
O=C(CCN1C(=O)C2C3CCC(C3)C2C1=O)Nc1ccccc1C(F)(F)F (stereo unspecified)	-0.4	3.8	2.0	-0.8	6.0*	-0.5
C[n+]1cn(/N=C/c2ccccc2)c2ccccc21	0.1	-1.0	-1.3	0.9	-1.4	5.8*
O=C(NCCc1c[nH]c2ccccc12)OCc1cn(-c2cccc(Cl)c2)nn1	-1.5	3.8	/	-2.3	-0.4	0.2
CCn1c(SCC(=O)Nc2cc(C)on2)nc2c([nH]c3ccccc32)c1=O	0.7	1.1	0.1	-1.5	0.3	6.0*
CN(C(=O)CCc1cn(C)c2ccccc12)c1ccc(Oc2cccnc2)cc1	0.1	1.4	/	-3.7	-1.5	-1.5
Cc1c(C(=O)OCC(C)(C)CN(C)C)oc2ccccc12	4.0*	7.1	2.2	2.8	-0.7	0.0
Cc1cccc(NC(=O)Cc2noc3ccccc23)c1	1.1	5.8	2.9	4.5	-0.7	3.2
COc1ccc(-c2cn3cc(Br)cnc3n2)cc1	0.6	5.7	0.3	7.9*	-1.3	1.2
Cc1ccc(NC(=O)c2ccc(CS(=O)(=O)Cc3ccccc3C)o2)c(C)c1	-1.2	-6.2	/	-2.8	-2.0	-2.7
COc1ccc(S(=O)(=O)N(C)C[C@@H]2OCc3cn(nn3)CCCC(=O)N([C@H](C)CO)C[C@H]2C)cc1	3.7*	0.0	/	7.6	-1.4	0.8
O=C(NC(Cc1c[nH]c2ccccc12)C(=O)O)c1cccc(S(=O)(=O)N2CCCCC2)c1 (stereo unspecified)	-0.2	1.4	-0.2	-1.5	-0.5	5.7*
COc1ccc(COC[C@H](C)N2C[C@@H](C)[C@H](CN(C)S(=O)(=O)c3ccc(F)cc3)OCCCC[C@H](C)Oc3ccc(NC(=O)Nc4ccccc4)cc3C2=O)cc1	/	-2.2	/	/	-1.4	-3.3
COc1cccc(NC(=O)Nc2c(-c3ccc(F)cc3)nc3ncccn23)c1	-0.5	1.9	/	-1.3	-1.0	-2.4
CC(=O)Nc1ccc(OCc2ccc3c(c2)OCO3)cc1	0.7	12.2*	3.8	4.9	-0.1	5.0
O=C(O)c1ccc(Oc2nc3ccccc3s2)cc1	2.1	7.6	1.8	-0.7	1.2*	5.3
C=CC[C@@]1(c2ccc(Br)cc2OC)Oc2ccccc2-c2nccnc21	-0.8	-0.2	/	-4.0	-1.5	-1.9
O=C(N/N=C/c1ccccc1OCc1ccccc1)c1cccs1	0.3	8.4	0.0	7.9*	-0.9	-0.2
CCC(C)(C)C1CCC(=NNC(=S)Nc2cccnc2)CC1 (stereo unspecified)	0.2	3.2	2.4	0.1	-1.6	0.6
CCc1noc(C)c1C(=O)NNC(=O)c1nn(CC)c(=O)c2ccccc12	-1.5	0.8	5.2*	-1.8	-1.2	0.4
Cn1c(SCC(=O)NNC(=O)c2ccccc2O)nnc1-c1ccccc1	0.7	1.3	0.4	3.6	0.0	6.1*
CCCCCCCCN1C(=O)[C@@H](CC(=O)NCc2cccs2)C[C@@]2(C(=O)OC)C1=C[C@H](C(C)C)O[C@@H]2C1CC1	-0.5	5.1	/	-4.3	-1.2	-0.1
CC(OC(=O)c1cccnc1Cl)C(=O)Nc1ccc(S(N)(=O)=O)cc1 (stereo unspecified)	-0.3	0.9	6.2*	-1.0	-2.1	-0.6
O=C(CC1C(=O)OCN1C(=O)OCc1ccccc1)OCC(=O)c1ccccc1 (stereo unspecified)	0.1	-0.6	4.9*	1.1	-0.2	0.3
SMILES	DAX1 inh-1	hgDAF-12 ag	DAX1 inh-2	SMARCA2 act	ssDAF12 agonist	hcDAF12 agonist
CC1(C)CC(=O)c2sc(NC(=O)c3ccco3)nc2C1	2.4	11.9*	-0.4	-0.9	-0.1	4.8
COc1ccc(C(=O)C(C)OC(=O)COc2ccccc2)cc1 (stereo unspecified)	3.8*	-3.0	0.1	2.7	-0.7	0.5
CCOc1ccc(/C=N/NC(=O)c2nnn(-c3nonc3N)c2-c2ccc(OCC)cc2)cc1	0.0	-0.8	0.8	-2.4	-1.0	-1.4
Cc1ccc(C2=CC(c3cccs3)n3nnnc3N2)cc1 (stereo unspecified)	-0.3	1.8	1.1	-0.2	1.0*	3.5
Cc1ccc(Nc2nc(C(=O)NCC3CCCO3)cs2)cc1 (stereo unspecified)	0.1	1.1	0.0	1.5	-0.5	-2.1
COc1ccc(CN2CCC(CNC(=O)Nc3ccc(Cl)cc3)CC2)cc1	0.6	7.6	/	0.4	-1.0	-1.5
Cc1ccc(O)c(NC(=O)c2cc(-c3ccccc3)on2)c1	1.4	2.5	4.9*	7.8*	-1.1	3.2
COc1ccc(CNC(=O)[C@H](Cc2ccccc2)NC(=O)C2CCN(C(=O)[C@H](C)N)CC2)cc1	-0.3	3.4	5.0*	2.9	-1.0	1.6
O=C(c1cc(Cl)cc(Cl)c1)N1CC[C@H]2[C@H](CCCN2Cc2ccc(F)cc2)C1	-1.0	-0.7	/	-1.7	-1.4	-1.8
CN(C)CCCNc1nc2cc(-c3ccc4c(ccn4C)c3)sc2c(=O)n1C	2.1	11.8*	/	7.7	-0.7	3.1
Cc1cc(/C=C2/NC(=O)N(Cc3ccccc3F)C2=O)c(C)n1-c1ccccn1	0.0	4.6	-0.6	-0.7	1.3*	4.3
CCn1c(SCC(=O)Nc2ccc(C(C)=O)cc2)nc2c([nH]c3ccccc32)c1=O	1.5	4.2	-0.1	-4.7	0.3	5.8*
COc1ccc(NC(=O)CSc2nnc(-c3cccs3)o2)cc1Cl	-2.3	1.4	/	-2.9	-1.9	-2.5
CC(=O)Nc1cc(C)ns1	0.5	4.2	4.3*	-4.1	-1.1	-1.2
CS(=O)(=O)c1ccccc1C(=O)Nc1cc2c(cc1C(=O)O)OCCCO2	0.5	1.0	5.8*	-2.5	-1.2	-0.3
CCOCCCNC(=O)Cn1cc2c(n1)-c1c(oc(C(=O)N3CCCC3)c1C)CC2	-1.7	-3.7	4.7*	-3.7	-0.9	-1.6
O=C(Cn1c(=O)c2cccn2c2cccnc21)NCCCN1CCN(c2ccc(Cl)cc2)CC1	/	3.1	/	/	-1.4	-3.2
CCc1ccc2nc(N)sc2c1	2.5	10.8*	6.4*	5.1	-0.4	1.8
Nn1c(SCC(=O)NC2CCCCC2)nnc1-c1cc(-c2ccc(Cl)cc2)n[nH]1	-0.5	3.7	/	-2.1	-0.1	-0.8
